PMC5540273 (PLoS ONE, 2017)

The compounds below were run on EPHB6.
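Also: kd values determined as follow-up on hits from a single-replicate KINOMEscan panel screen.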

**Q.** For `C[C@@H]1CC[C@H](C(=O)NC2CCCCC2)CN1c1cc(-c2ccc3c(N)n[nH]c3c2)nc(N)n1` [GSK2291363], which Kd is on record?
**A.** 49 nM

**Q.** With `COc1cc(Nc2nccc(N3CCC(NC(=O)C4COc5ccccc5O4)C3)n2)cc(OC)c1OC` (centres unmarked) [GSK1379761] as the compound, how does the Kd read?
**A.** 110 nM

**Q.** For `Nc1nccc2scc(-c3ccc4c(c3)CCN4C(=O)Cc3ccccc3)c12` [GSK2576924], which Kd is on record?
**A.** 340 nM

**Q.** Which Kd does the source give for `Cl.c1ccc(Cn2cnc3cc(Nc4ncnc5ccccc45)ccc32)cc1` [GW272142] here?
**A.** 510 nM

**Q.** `COc1cc(Nc2nccc(N3CCC(NC(=O)C(C)c4ccc(Cl)cc4)C3)n2)cc(OC)c1OC` (centres unmarked) [GSK1379757] was tested. Which Kd did it give?
**A.** 100 nM

Each compound was assayed on T1, GRK3.
T1 construct: gene ADRBK2

**Q.** For `O=C(Nc1n[nH]c2nc(-c3ccccc3)c(Cl)cc12)C1CC1` [SB-734909], which Kd is on record?
**A.** > 10 µM

**Q.** `Cc1nn2c(=O)cc(N3CCOCC3)nc2n1Cc1cccc(Cl)c1Cl` [GSK2342769] was tested. Which Kd did it give?
**A.** > 10 µM

**Q.** How did the Kd turn out when `Nc1nccc2scc(-c3ccc4c(c3)CCN4C(=O)Cc3ccccc3)c12` [GSK2576924] was run?
**A.** > 10 µM

The compounds below were run on GSK3A.

**Q.** With `O=C(Nc1n[nH]c2nc(-c3ccccc3)c(Cl)cc12)C1CC1` [SB-734909] as the compound, how does the Kd read?
**A.** 390 nM

**Q.** Which Kd does the source give for `CCCC(=O)Nc1n[nH]c2ncc(-c3cccc4ccccc34)cc12` [SB-642057] here?
**A.** 360 nM

**Q.** With `CCS(=O)c1ccc(-c2coc3ccc(-c4nnc(C)o4)cc23)cc1` (centres unmarked) as the compound, how does the Kd read?
**A.** 260 nM

**Q.** With `Nc1n[nH]c2nnc(-c3ccccc3)c(-c3ccccc3)c12` [GW554060] as the compound, how does the Kd read?
**A.** 300 nM

**Q.** `O=C(Nc1n[nH]c2nc(-c3ccccc3)c(Br)cc12)C1CC1` [SB-708998] was tested. Which Kd did it give?
**A.** 410 nM

**Q.** For `COc1ccc(-c2coc3ccc(-c4nnc(SCc5cccc(C#N)c5)o4)cc23)cc1`, which Kd is on record?
**A.** 150 nM
